Measurements as given in PubChem BioAssay (Tox21).
Inconclusive results are not listed. Entries that show only a call come without a potency. Activity calls are given as the source filed them. The call rests on the fitted dose curve; in most records, active means well fitted cell-killing curve with a large enough effect in the repeat runs; inconclusive means weak or mixed curves; inactive means no such curve, though single readings can be large or run the other way.

Experiment: qHTS assay to identify small molecule agonists of the peroxisome proliferator-activated receptor delta (PPARd) signaling pathway - cell viability counter screen (AID 743211); further: nearly all actives have a fitted effect of over 55% in size
Conditions: PPARd-bla HEK293H viability, CellTiter-Glo luminescence, 17 h; series mostly up to 62.6 µM
Description: U.S. Tox21 Program National Center for Advancing Translational Sciences [NCATS] NIH Chemical Genomics Center [NCGC] U.S. Environmental Protection Agency [EPA] National Institutes of Environmental Health Sciences [NIEHS] National Toxicology Program [NTP] U.S. Food and Drug Administration [FDA] Tox21 Assay Overview: The peroxisome proliferator-activated receptors (PPARs) are lipid-activated transcription factors of the nuclear receptor superfamily with three distinct subtypes namely PPAR alpha, PPAR delta (PPARd) and PPAR gamma. All these subtypes heterodimerizes with Retinoid X receptor (RXR) and have different physiological functions. […] To identify the compounds that activate PPAR-delta signaling, GeneBLAzer PPAR delta UAS-bla HEK293H cell line (Invitrogen, Carlsbad, CA, USA) containing a beta-lactamase reporter gene under the control of an Upstream Activator Sequence (UAS) was used to screen the Tox21 compound library. The cytotoxicity of the Tox21 compound library against the PPARd-bla cell line was tested in parallel by measuring the cell viability using CellTiter-Glo assay (Promega, Madison, WI) in the same wells.
Tox21 Assay Protocol Summary: PPARd-bla cells were dispensed at 3000 cells/6uL/well in 1536-well black wall/clear bottom plates using a Multidrop Combi (Thermo Fisher Scientific, Waltham, MA) dispenser. After the assay plates were incubated at 37 C and 5% CO2 for 5 h, 23 nL of compounds dissolved in DMSO, positive controls or DMSO only was transferred to the assay plate by a Pintool station (Kalypsys, San Diego, CA). The assay plates were incubated at 37C for 17 h. After 1 uL of LiveBLAzerTM B/G FRET substrate was added using a Bioraptr Flying Reagent Dispenser (FRD) workstation (Beckman Coulter, Indianapolis, IN, USA), the plates were incubated at room temperature for 2 h, and fluorescence intensity was measured by an Envision plate reader (PerkinElmer, Shelton, CT). For cell viability readout that measures cytotoxicity, 3 ul/well of CellTiter-Glo reagent was added into the assay plates using a Bioraptr FRD. After 30 min incubation at room temperature, the luminescence intensity in the plates was measured using a ViewLux plate reader (PerkinElmer).
Potency means the concentration at half of the fitted maximal effect.

SMILES | Potency
C[Si](C)(C)Cl | inactive
C1CC(COCC2CO2)CCC1COCC1CO1 (stereo not given) | inactive
COC(=O)NCCC[Si](OC)(OC)OC | inactive
O=C1C=CC(=O)N1c1ccccc1 | 15.5 µM (active)
Clc1ccc(C(Cn2ccnc2)OCc2c(Cl)cccc2Cl)c(Cl)c1 (stereo not given) | 26.6 µM (active)
CCCCCCCC/C=C\CCCCCCCC(=O)N(C)CC(=O)O | 38.9 µM (active)
C=C[C@](C)(O)CC[C@@H]1[C@@]2(C)CCCC(C)(C)[C@@H]2CC[C@@]1(C)O | 54.9 µM (active)
Cc1cc2c(C(C)C)c(O)c(O)c(C=O)c2c(O)c1-c1c(C)cc2c(C(C)C)c(O)c(O)c(C=O)c2c1O | 9.44 µM (active)
C[C@H]1O[C@@H](O[C@H]2[C@@H](O)C[C@H](O[C@H]3[C@@H](O)C[C@H](O[C@H]4CC[C@@]5(C)[C@H](CC[C@@H]6[C@@H]5C[C@@H](O)[C@]5(C)[C@@H](C7=CC(=O)OC7)CC[C@]65O)C4)O[C@@H]3C)O[C@@H]2C)C[C@H](O)[C@@H]1O | 0.0385 µM (active)
c1ccc(Nc2cccc3ccccc23)cc1 | inactive
CCCCCCCCCCOCC(O)CN (stereo not given) | 26.6 µM (active)
CCOC(=O)[C@@](C)(N)Cc1ccc(O)c(O)c1 | inactive
Nc1ccc2cc3ccc(N)cc3nc2c1 | inactive
CO[C@H]1C=CO[C@@]2(C)Oc3c(C)c(O)c4c(O)c(cc(O)c4c3C2=O)NC(=O)/C(C)=C\C=C/[C@H](C)[C@H](O)[C@@H](C)[C@@H](O)[C@@H](C)[C@H](OC(C)=O)[C@@H]1C | inactive
CC(NCCC(c1ccccc1)c1ccccc1)c1ccccc1 (stereo not given) | 29.8 µM (active)
Cc1c(C)n(Cc2ccccc2)c2ccc(C(=O)OCCN(C)C)cc12 | 26.6 µM (active)
Cc1cc(Nc2ccc(O)cc2)ccc1N | inactive
Nc1cc(Cl)c([N+](=O)[O-])cc1O | inactive
NC(=O)C(=O)N/N=C/c1ccc([N+](=O)[O-])o1 | inactive
Clc1ccc(C(c2ccccc2Cl)C(Cl)Cl)cc1 (stereo not given) | 49 µM (active)

SMILES | Potency
CC(C(O)c1ccccc1)N(C)CCOC(c1ccccc1)c1ccccc1 (stereo not given) | 29.8 µM (active)
CCC1(c2cnc[nH]2)Cc2ccccc2C1 | inactive
O=C(O)CCCCCCC(=O)O | inactive
CCCCCCC(C)Nc1ccc(Nc2ccccc2)cc1 (stereo not given) | 43.6 µM (active)
CN1[C@@H]2CC[C@@H]1CC(OC(=O)C(CO)c1ccccc1)C2 (stereo not given in full) | inactive
C=CC(=O)OCCOCC(CC)(COCCOC(=O)C=C)COCCOC(=O)C=C | 51 µM (active)
O=S(=O)(O)CCCN1CCOCC1 | inactive
C[C@]12CC[C@H]3C(=CCc4cc(O)ccc43)[C@@H]1CCC2=O | inactive
O=C1OC(=O)c2cccc3cccc1c23 | inactive
Nc1ncnc2c1ncn2[C@@H]1O[C@H](COP(=O)(O)O)[C@@H](O)[C@H]1O | 10.6 µM (active)
ClC/C=C\CCl | inactive
CC(C)(C)CC(C)(C)c1ccccc1O | 43.9 µM (active)
CCCOc1sc(C(=O)N2CCC(c3cc(CN)ccc3F)CC2)c(C)c1Br | 15.9 µM (active)
Oc1ccc(-c2ccccc2)c(Cl)c1 | inactive
CCCSS/C(CCO)=C(\C)N(C=O)Cc1cnc(C)nc1N | inactive
CC(C)=C1CC[C@@H](C)CC1=O | inactive
COC(=O)C1=C(C)NC(C)=C(C(=O)OCCCN2CCC(c3ccccc3)(c3ccccc3)CC2)C1c1cccc([N+](=O)[O-])c1 (stereo not given) | 10.6 µM (active)
NCCCC(O)(P(=O)(O)O)P(=O)(O)O | inactive
CC(C)(c1cc(Br)c(OCCO)c(Br)c1)c1cc(Br)c(OCCO)c(Br)c1 | 15.1 µM (active)
C=C(c1ccc(C(=O)O)cc1)c1cc2c(cc1C)C(C)(C)CCC2(C)C | 61.6 µM (active)
